High-throughput results from PubChem BioAssay.
Cruzain inh noDet – inhibitors of Trypanosoma cruzi cruzain without detergent; purified cruzain, Z-FR-AMC fluorescence, no detergent; Potency, µM, without a hit: max response, negative = inhibition, actives largely listed as inhibitors; 2.3% of 200,000 active; AID 1476;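 also: plate controls were enzyme without inhibitor for no effect and buffer without enzyme for full effect; nearly all actives have a fitted effect of over 40% in size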
Target sequence (P25779 123-467 limits assumed): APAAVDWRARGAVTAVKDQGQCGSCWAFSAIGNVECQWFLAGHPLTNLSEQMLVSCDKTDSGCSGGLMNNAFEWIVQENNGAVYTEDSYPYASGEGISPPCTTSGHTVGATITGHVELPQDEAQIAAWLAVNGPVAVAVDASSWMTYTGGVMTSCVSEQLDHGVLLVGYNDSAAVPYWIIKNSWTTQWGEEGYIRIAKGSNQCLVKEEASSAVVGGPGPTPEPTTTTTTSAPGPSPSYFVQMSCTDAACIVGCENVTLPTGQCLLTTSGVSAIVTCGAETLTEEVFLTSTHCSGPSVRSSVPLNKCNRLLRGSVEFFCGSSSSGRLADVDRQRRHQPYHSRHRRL
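Purified cruzain at 1.5 nM, pre-incubated 15 min with compound at room temperature in 100 mM sodium acetate pH 5.5, 5 mM DTT, 0.00005% Triton X-100. Reaction started with 2 uM Z-FR-AMC; AMC fluorescence increase over 60 s gives rate.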
Cruzain Triton – blocks cruzain activity in presence of Triton detergent. AID 1478. P25779. purified cruzain, Z-FR-AMC fluorescence, 0.01% Triton. 0.43% of 200,000 active. Potency, µM, without a hit: max response, negative = inhibition, usual class: inhibitors;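 also: plate controls were neutral wells for no effect and buffer without enzyme for full effect; nearly all actives have a fitted effect of over 40% in size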
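Sodium acetate buffer (100 mM, pH 5.5) containing 5 mM DTT and 0.01% Triton X-100 hosted 1.5 nM cruzain and test compound for 15 min at room temperature. Cleavage of 2 uM Z-FR-AMC was then tracked by fluorescence.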
Starred values were filed as active, the others as inactive; u = inconclusive. Sampled rows, rich in hits. Any-hit rate of the full collection: about 2.6%. Calls follow the shape of the dose curve; as a rule, active = well fitted curve in the direction sought with a large enough effect; inconclusive = small, poorly fitted or top-dose-only effect, or another doubt; inactive = no such curve, though single readings can be large; an effect the other way counts as inactive or inconclusive. Potency is read from the fitted curve at half-maximal effect.

SMILES	Cruzain inh noDet	Cruzain Triton
CCOCCCNC(=O)C1CCCN(Cc2nc(-c3ccc(CC)cc3)oc2C)C1 (stereo not drawn)	5.8%	-0.9%
NCOC(=O)Cc1ccc(Br)cc1	-0.6%	4.4%
Cc1ccc(S(=O)(=O)N2CCCc3cc(NC(=O)c4ccc(C(C)(C)C)cc4)ccc32)cc1	3.16µM*	4.3%
CCc1ccc(C(=O)COC(=O)c2cccc(N3C(=O)c4c(C)nc5ccccc5c4C3=O)c2)cc1	6.31µM*	4.0%
CCOC(=O)c1cccc(NC(=O)c2ccc3snnc3c2)c1	0.7%	-7.8%
Cn1c(SCC(=O)c2cc3ccccc3o2)nnc1-c1ccccc1	-8.9%	-10.0%
N#Cc1cc2c(=O)n3ccccc3nc2n(CCN2CCOCC2)c1=O	9.2%	-5.2%
CCOC(=O)N1CCN(Cc2ccccn2)CC1	-4.0%	-1.2%
Cc1ccc(OCC(=O)N(Cc2ccco2)c2ccccn2)cc1	-5.0%	0.1%
Cc1ccc(C(=O)NCCc2ccc(Cl)cc2)cc1-n1c(C)nc2cccnc21	4.9%	-3.2%
CC(C)C[C@H](N)c1nnc(SCc2ccc(Cl)cc2Cl)o1	0.7%	-2.3%
COc1ccc(C2C(C#N)=C(N)N3C(=C2C#N)Sc2ccccc23)cc1 (stereo not drawn)	6.31µM*	-6.5%
Clc1ccc(/C=C/c2nc3ccccc3[nH]2)c(Cl)c1	u	-7.5%
COc1cc2c(C#N)c(N3CCCCC3)nc(N)c2c(N)n1	-28.5%	-12.6%
O=c1cc(CN2CCN(c3cccc(Cl)c3)CC2)c2cc(O)c(-c3ccccc3)cc2o1	7.94µM*	3.8%
CCc1ccc(-c2csc(NC(=O)Oc3ccccc3)n2)cc1	12.6µM*	0.1%
CCn1c(SCC(=O)N2CCC(C)CC2)nnc1-c1ccccc1O	9.4%	0.9%
CCOC(=O)COc1nc(N(C)C)nc(N(C)C)n1	4.1%	12.1%
CCN1CCN(C(=S)Nc2ccc(Cl)cc2Cl)CC1	-1.0%	-0.1%
COc1cc2c(C(=O)N(C)c3cc(Cl)ccc3OC)cn(CC(C)C)c(=O)c2cc1OC	u	-3.3%
CCN(CC)C(=O)c1sc2nc(-c3cccs3)cc(-c3ccc(Cl)cc3)c2c1N	31.6µM*	-1.6%
O=C(NCC(c1cccnc1)N1CCN(Cc2ccccc2)CC1)C(=O)Nc1ccc(F)cc1 (stereo not drawn)	0.6%	-3.0%
C=Cc1ccc(Cn2c(C(=O)O)c(CNC3CCCCC3)c3ccc(OC)cc32)cc1	11.0%	-7.0%
Cc1cc(N2CCN(c3cccc(C(F)(F)F)c3)CC2)n2nc(-c3ccccc3C)nc2n1	3.5%	-0.6%
Cc1ccc(-c2nnc(SCC(=O)n3c4c(c5ccccc53)CCCC4)o2)cc1	-18.4%	1.5%
SMILES	Cruzain inh noDet	Cruzain Triton
CC(C)N(Cc1nc(-c2ccc(Cl)cc2)no1)C(=O)c1ccco1	-0.1%	-1.9%
CC(O)CNC(=O)C(=O)Nc1c2c(nn1-c1ccc(Cl)cc1)CSC2 (stereo not drawn)	u	-2.5%
O=C(CSc1nnc(-c2ccccc2)o1)n1c2c(c3ccccc31)CCCC2	25.1µM*	-0.1%
COc1ccc(C)cc1-n1nnnc1SCC(=O)c1ccc2c(c1)OCCO2	25.1µM*	0.0%
N#Cc1c(NC(=O)COC(=O)C2CC3C=CC2C3)oc(-c2ccccc2)c1-c1ccccc1 (stereo not drawn)	7.94µM*	-6.7%
Cc1cc(/C=C2/C(=O)NN(c3ccccc3)C2=O)c(C)n1-c1cccc(O)c1	25.1µM*	-14.3%
CCNc1ncc2nc(-c3cn(C)c4ccccc34)c(=O)n(Cc3cccc(OC)c3)c2n1	-20.5%	4.3%
COc1ccc(CNC(=O)c2cnc3sc(N4CCC(C)CC4)nn3c2=O)c(OC)c1	2.2%	2.5%
COc1ccc(/C=N/N=C2/NC(=O)C(c3ccccc3)(c3ccccc3)S2)cc1	3.16µM*	-2.1%
C=CCOC(=O)/C(=C/c1ccco1)NC(=O)/C=C/c1ccccc1	-28.1%	28.2µM*
CSc1ccc(C2C(C#N)=C(N)N(c3ccccc3)C3=C2C(=O)CCC3)cc1 (stereo not drawn)	15.8µM*	-8.9%
Cc1sc(N/N=C/c2cccnc2)nc1-c1ccc(Cl)cc1	15.8µM*	-6.5%
Cc1cc(C)c(NC(=O)C2c3ccccc3Oc3ccccc32)c(C)c1	12.6µM*	4.4%
Cc1c(Cl)cccc1NC(=O)Nc1ccc2snnc2c1	-26.5%	-7.7%
Cc1ccc(NC(=O)CN2C(=O)C3(SCC(=O)N3c3cccc(Cl)c3)c3ccccc32)cc1C (stereo not drawn)	20µM*	-5.4%
CC1=C(c2ccc(C)cc2)S(=O)(=O)NC1=NCc1cccc(F)c1	-1.9%	-7.8%
Oc1ccc(Br)cc1-c1cc(-c2ccccc2F)[nH]n1	20µM*	0.2%
Cc1nn(-c2ccccc2)c2c1N(CC(=O)NCc1ccc(N(C)C)cc1)C(=O)CS2	-17.5%	-2.6%
Cc1cccc(C(=O)Nc2ccc3oc(-c4ccncc4)nc3c2)c1	u	25.1µM*
O=C(Nc1ncccc1O)c1cccc(S(=O)(=O)N2CCc3ccccc32)c1	-6.2%	-2.9%
c1ccc([C@H](CCN2CCCC2)c2ccccn2)cc1	5.0%	2.2%
Cc1ccccc1N1C(=O)CC(Sc2nnc(-c3ccccc3)o2)C1=O (stereo not drawn)	3.1%	-3.2%
Nc1ccc2c(c1)N1CCN=C1S2	9.9%	-7.8%
Cc1ccc(C)c(NC(=O)Nc2csc3c2CCCC3)c1	-2.0%	-0.2%
CCc1ccc(S(=O)(=O)Nc2ccc3[nH]c(=O)sc3c2)cc1	-1.1%	-7.1%
SMILES	Cruzain inh noDet	Cruzain Triton
CCc1ccc2nc3sc(C(=O)N4CCc5ccccc54)c(N)c3cc2c1	25.1µM*	-3.0%
CCOc1ccc(NC(=O)N2CC=C(c3c[nH]c4ccccc34)CC2)cc1	8.1%	-11.4%
COc1ccc(Cl)cc1NC(=O)c1cc(-c2ccccc2O)n[nH]1	10µM*	-2.3%
COc1ccc2nc(NC(=O)C3CCN(S(=O)(=O)c4cccs4)CC3)sc2c1	u	-1.2%
COc1ccc(/C=N/N(C(C)=O)c2nc(-c3ccc(C)cc3)cs2)cc1	-2.6%	-0.6%
COc1ccc(NC(=S)Nc2ccc(OCc3ccccc3)cc2)cc1OC	u	-7.8%
COc1c(F)c(F)c(C(=O)Nc2ccc3oc(-c4ccncc4)nc3c2)c(F)c1F	u	0.9%
Cc1nc(N2CCCC2)ncc1C(=O)N1CCN(c2ccccc2F)CC1	4.3%	0.1%
Cc1cccc(NC(=S)N(Cc2cccs2)Cc2cc3cc(C)cc(C)c3[nH]c2=O)c1	25.1µM*	-2.9%
CCCCCCc1cc2cc(-c3nnc(-c4ccccc4O)o3)c(=O)oc2cc1O	-9.5%	-2.3%
